Data as given in PubChem BioAssay (NCI).
This is part of a sample that, as a whole, favours compounds with a hit. Of some 79,000 tested, about 15% had one in any assay. Calls of active or inactive are those of the source. No stated cut-off is given here; in the data, active means growth inhibition above about 70%; inactive means the rest.

Assays:
[1] = NCI Yeast Anticancer Drug Screen. Data for the rad52 strain (AID 147);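 further: 0% = growth of vehicle-treated control cultures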; conditions: S. cerevisiae rad52 mutant growth inhibition, hits give high values
Method in brief: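 Yeast strain carrying a DNA damage repair alteration was exposed to test compounds. Growth inhibition was measured relative to vehicle-treated controls.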

[2] = NCI Yeast Anticancer Drug Screen. Data for the wt1 strain (AID 149);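 further: 0% = growth of vehicle-treated wt1 cultures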; conditions: S. cerevisiae wt1 strain (SPY 50644) growth inhibition, hits give high values
Method in brief: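 Measured: growth of wt1 yeast under compound versus vehicle treatment, reported as inhibition.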

[3] = NCI Yeast Anticancer Drug Screen. Data for the rad50EPP+ strain (AID 151);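 further: 0% = growth of vehicle-treated control cultures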; conditions: S. cerevisiae rad50 mutant strain, hits give high values
Method in brief: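 Yeast strain carrying rad50 alteration (rad50EPP+) exposed to compounds; growth inhibition measured relative to vehicle-treated controls.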

[4] = NCI Yeast Anticancer Drug Screen. Data for the mgt1 strain (AID 153); conditions: S. cerevisiae mgt1 mutant growth inhibition, hits give high values
Method in brief: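 Yeast mgt1 strain (DNA repair/cell-cycle alteration panel) exposed to compounds; growth inhibition measured relative to vehicle-treated controls.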

[5] = NCI Yeast Anticancer Drug Screen. Data for the rad50 strain (AID 155);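 further: 0% = growth of vehicle-only cultures of the same strain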; conditions: S. cerevisiae rad50 strain growth inhibition, hits give high values
Method in brief: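 Growth of the mutant yeast was measured after compound exposure and referenced to vehicle-treated cultures.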

[6] = NCI Yeast Anticancer Drug Screen. Data for the mec2-1 strain (AID 157); conditions: S. cerevisiae mec2-1 strain, hits give high values
Method in brief: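 mec2-1 yeast strain, carrying an alteration in DNA damage repair or cell cycle control, was exposed to compounds; growth inhibition was measured relative to vehicle-treated controls.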

[7] = NCI Yeast Anticancer Drug Screen. Data for the rad14 strain (AID 159);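 further: 0% = growth of vehicle-treated control cultures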; conditions: S. cerevisiae rad14 strain growth inhibition, hits give high values
Method in brief: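 Here, inhibition of yeast growth was measured after compound exposure, using a strain with a genetic defect in DNA damage repair and vehicle-treated cultures as the reference.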

[8] = NCI Yeast Anticancer Drug Screen. Data for the sgs1 mgt1 strain (AID 161);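 further: 0% = growth of cultures given vehicle only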; conditions: S. cerevisiae sgs1 mgt1 strain, hits give high values
Method in brief: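 Percent growth inhibition was derived by comparing compound-exposed mutant yeast with vehicle-exposed cultures. The strain carries alterations in DNA damage repair.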

[9] = NCI Yeast Anticancer Drug Screen. Data for the CLN2oe strain (AID 163);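 further: 0% = growth of vehicle-only control cultures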; conditions: S. cerevisiae CLN2oe strain, hits give high values
Method in brief: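 Yeast cells carrying a defined cell-cycle control alteration were exposed to test compounds. Growth inhibition was scored against vehicle-treated control cultures.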

[10] = NCI Yeast Anticancer Drug Screen. Data for the cln2 rad14 strain (AID 165);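 further: 0% = growth equal to vehicle treated cultures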; conditions: S. cerevisiae cln2 rad14 strain, hits give high values
Method in brief: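 Yeast carrying cln2 and rad14 alterations (cell cycle control and DNA damage repair) were exposed to compounds. Growth inhibition was measured against vehicle-treated controls.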

[11] = NCI Yeast Anticancer Drug Screen. Data for the bub3 strain (AID 167); conditions: S. cerevisiae bub3 mutant strain, hits give high values
Method in brief: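 Whole-cell yeast assay. The mutant strain was incubated with compounds, and growth inhibition was determined by comparison with vehicle-treated cells.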

[12] = NCI Yeast Anticancer Drug Screen. Data for the wt2 strain (AID 169);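 further: 0% = growth of vehicle-treated yeast cultures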; conditions: S. cerevisiae wt2 strain growth inhibition, hits give high values
Method in brief: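 Yeast cells were exposed to test compounds, and growth inhibition was measured relative to vehicle-treated controls.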

[13] = NCI Yeast Anticancer Drug Screen. Data for the mlh1 strain (AID 171);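 further: 0% = growth of vehicle-treated control cultures of the same strain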; conditions: S. cerevisiae mlh1 strain growth inhibition, hits give high values
Method in brief: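 Yeast carrying a defined genetic alteration in DNA damage repair or cell cycle control were exposed to test compounds. Growth inhibition was measured relative to vehicle-treated controls.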

[14] = NCI Yeast Anticancer Drug Screen. Data for the sgs1 strain (AID 173);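 further: 0% = growth of vehicle-only control cultures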; conditions: S. cerevisiae sgs1 mutant, hits give high values
Method in brief: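 Yeast mutant strains carrying defined defects in DNA damage repair or cell cycle control were exposed to test compounds. Growth inhibition was scored against vehicle-treated controls.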

[15] = NCI Yeast Anticancer Drug Screen. Data for the mlh1 rad18 strain (AID 175); conditions: S. cerevisiae mlh1 rad18 strain growth inhibition, hits give high values
Method in brief: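 Growth inhibition of the yeast strain was measured after compound exposure and expressed relative to vehicle-treated controls. The strain carries defined defects in DNA damage repair.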

[16] = NCI Yeast Anticancer Drug Screen. Data for the rad18 strain (AID 177); conditions: S. cerevisiae rad18 mutant growth inhibition, hits give high values
Method in brief: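 Yeast carrying a defined DNA damage repair alteration were exposed to compounds. Growth inhibition was expressed relative to vehicle-treated controls.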

[17] = at 5.0 µM (retest, dose inferred, filed as 0.5)
[18] = at 50.0 µM (retest, dose inferred, filed as 5.0)

Measured: growth inhibition

O=C(Cc1csc2[n+]1C(=O)/C(=C/c1ccc(Cl)cc1)S2)Nc1ccccc1
inactive: [1]; at 1.2 µM 15% | [1]; at 3.7 µM 4% | [1]; at 11.0 µM 20% | [1]; at 33.0 µM 49% | [2]; at 1.2 µM -84% | [2]; at 3.7 µM -1% | [2]; at 11.0 µM 0% | [2]; at 33.0 µM 16% | [2]; at 100.0 µM 60% | [3]; at 1.2 µM 2% | [3]; at 3.7 µM 8% | [3]; at 11.0 µM 34% | [3]; at 33.0 µM 65% | [4]; at 1.2 µM -1% | [4]; at 3.7 µM 1% | [4]; at 11.0 µM 7% | [4]; at 33.0 µM 54% | [5]; at 1.2 µM -2% | [5]; at 3.7 µM 1% | [5]; [17] 24% | [5]; at 11.0 µM 9% | [5]; at 33.0 µM 43% | [6]; at 1.2 µM -3% | [6]; at 3.7 µM 5% | [6]; [17] 25% | [6]; at 11.0 µM 13% | [6]; at 33.0 µM 39% | [6]; at 100.0 µM 62% | [7]; at 1.2 µM 0% | [7]; at 3.7 µM 4% | [7]; at 11.0 µM 10% | [7]; at 33.0 µM 33% | [7]; at 100.0 µM 69% | [8]; [17] 2% | [9]; at 1.2 µM -6% | [9]; at 3.7 µM -14% | [9]; at 11.0 µM -12% | [9]; at 33.0 µM 8% | [9]; at 100.0 µM 47% | [10]; [17] 42% | [11]; at 1.2 µM -8% | [11]; at 3.7 µM -8% | [11]; at 11.0 µM -7% | [11]; at 33.0 µM 11% | [11]; at 100.0 µM 12% | [12]; at 1.2 µM -3% | [12]; at 3.7 µM -3% | [12]; at 11.0 µM 7% | [12]; at 33.0 µM 60% | [13]; at 1.2 µM -1% | [13]; at 3.7 µM 1% | [13]; at 11.0 µM 8% | [13]; at 33.0 µM 52% | [14]; at 1.2 µM 2% | [14]; at 3.7 µM 11% | [14]; at 11.0 µM 32% | [15]; [17] 20% | [16]; at 1.2 µM 0% | [16]; at 3.7 µM 5% | [16]; at 11.0 µM 21% | [16]; at 33.0 µM 56% | [16]; at 100.0 µM 69%
active: [1]; at 100.0 µM 87% | [3]; at 100.0 µM 75% | [4]; at 100.0 µM 87% | [5]; [18] 98% | [5]; at 50.0 µM 98.5% | [5]; at 100.0 µM 78% | [6]; [18] 99% | [6]; at 50.0 µM 98.8% | [8]; [18] 96% | [8]; at 50.0 µM 98.9% | [10]; [18] 98% | [10]; at 50.0 µM 98.5% | [11]; [17] 97% | [11]; [18] 99% | [11]; at 50.0 µM 98.8% | [12]; at 100.0 µM 82% | [13]; at 100.0 µM 75% | [14]; at 33.0 µM 72% | [14]; at 100.0 µM 89% | [15]; [18] 98% | [15]; at 50.0 µM 98.3%

CC[C@@]1(O)C(=O)OCc2c1cc1n(c2=O)Cc2cc3c(CN(C)C)c(O)ccc3nc2-1
active: [1]; at 100.0 µM 87% | [5]; at 33.0 µM 79% | [5]; [18] 85% | [5]; at 50.0 µM 80.7% | [5]; at 100.0 µM 92%
inactive: [1]; at 1.2 µM 5% | [1]; at 3.7 µM 13% | [1]; at 11.0 µM 41% | [1]; at 33.0 µM 68% | [2]; at 1.2 µM -1% | [2]; at 3.7 µM -1% | [2]; at 11.0 µM -2% | [2]; at 33.0 µM -2% | [2]; at 100.0 µM -6% | [3]; at 1.2 µM 30% | [3]; at 3.7 µM 29% | [3]; at 11.0 µM 22% | [3]; at 33.0 µM 23% | [3]; at 100.0 µM 30% | [4]; at 1.2 µM 11% | [4]; at 3.7 µM 2% | [4]; at 11.0 µM 3% | [4]; at 33.0 µM 11% | [4]; at 100.0 µM 18% | [5]; at 1.2 µM 6% | [5]; at 3.7 µM 18% | [5]; [17] 21% | [5]; at 11.0 µM 40% | [6]; at 1.2 µM -2% | [6]; at 3.7 µM -2% | [6]; [17] -3% | [6]; at 11.0 µM -1% | [6]; at 33.0 µM 2% | [6]; [18] -1% | [6]; at 50.0 µM 12.4% | [6]; at 100.0 µM 10% | [7]; at 1.2 µM -1% | [7]; at 3.7 µM -4% | [7]; at 11.0 µM -2% | [7]; at 33.0 µM -6% | [7]; at 100.0 µM -4% | [8]; [17] -3% | [8]; [18] -3% | [8]; at 50.0 µM 4.5% | [9]; at 1.2 µM -2% | [9]; at 3.7 µM -4% | [9]; at 11.0 µM -6% | [9]; at 33.0 µM -13% | [9]; at 100.0 µM -1% | [10]; [17] -3% | [10]; [18] -12% | [10]; at 50.0 µM -5.5% | [11]; at 1.2 µM 0% | [11]; at 3.7 µM -1% | [11]; [17] -3% | [11]; at 11.0 µM -3% | [11]; at 33.0 µM -14% | [11]; [18] -10% | [11]; at 50.0 µM -14.6% | [11]; at 100.0 µM -11% | [12]; at 1.2 µM -1% | [12]; at 3.7 µM 7% | [12]; at 11.0 µM -3% | [12]; at 33.0 µM -2% | [12]; at 100.0 µM -12% | [13]; at 1.2 µM 0% | [13]; at 3.7 µM -4% | [13]; at 11.0 µM -3% | [13]; at 33.0 µM 0% | [13]; at 100.0 µM 0% | [14]; at 1.2 µM -3% | [14]; at 3.7 µM 0% | [14]; at 11.0 µM 0% | [14]; at 33.0 µM 6% | [14]; at 100.0 µM 5% | [15]; [17] 0% | [15]; [18] 3% | [15]; at 50.0 µM 12.2% | [16]; at 1.2 µM 28% | [16]; at 3.7 µM 23% | [16]; at 11.0 µM 28% | [16]; at 33.0 µM 16% | [16]; at 100.0 µM 9%
